Reference: publication PMC11062922 (Nature Chemical Biology, 2023)
Read-outs that look alike come from different tables or passages of the source.

What was measured:
Parameters in all cases: species or system human, MV4-11 + K-562 + COLO205 + SK-N-BE2 + OVCAR-8
AKT2 = conditions: read-out: apparent Kd, n = 1
CDC42BPA = conditions: read-out: apparent Kd; compound concentrations:100 nM and 1000 nM (sheet 'Samples'); n = 1
CDC42BPG = conditions: read-out: apparent Kd; compound concentrations:100 nM and 1000 nM (sheet 'Samples'); n = 1
CIT = conditions: read-out: apparent Kd; compound concentrations:100 nM and 1000 nM (sheet 'Samples'); n = 1
GSK3A = conditions: read-out: apparent Kd; compound concentrations:100 nM and 1000 nM (sheet 'Samples'); n = 1
GSK3B = conditions: read-out: apparent Kd; compound concentrations:100 nM and 1000 nM (sheet 'Samples'); n = 1
LATS1 = conditions: read-out: apparent Kd; compound concentrations:100 nM and 1000 nM (sheet 'Samples'); n = 1
MAPKAPK2 = conditions: read-out: apparent Kd; compound concentrations:100 nM and 1000 nM (sheet 'Samples'); n = 1
MARK2 = conditions: read-out: apparent Kd; compound concentrations:100 nM and 1000 nM (sheet 'Samples'); n = 1
MARK3 = conditions: read-out: apparent Kd; compound concentrations:100 nM and 1000 nM (sheet 'Samples'); n = 1
MARK4 = conditions: read-out: apparent Kd; compound concentrations:100 nM and 1000 nM (sheet 'Samples'); n = 1
PAK4 = conditions: read-out: apparent Kd; compound concentrations:100 nM and 1000 nM (sheet 'Samples'); n = 1
PAK6 = conditions: read-out: apparent Kd; compound concentrations:100 nM and 1000 nM (sheet 'Samples'); n = 1
PKN1 = conditions: read-out: apparent Kd; compound concentrations:100 nM and 1000 nM (sheet 'Samples'); n = 1
PKN3 = conditions: read-out: apparent Kd; compound concentrations:100 nM and 1000 nM (sheet 'Samples'); n = 1
PRKACA = conditions: read-out: apparent Kd; compound concentrations:100 nM and 1000 nM (sheet 'Samples'); n = 1
PRKACB = conditions: read-out: apparent Kd; compound concentrations:100 nM and 1000 nM (sheet 'Samples'); n = 1
PRKCD = conditions: read-out: apparent Kd; compound concentrations:100 nM and 1000 nM (sheet 'Samples'); n = 1
PRKCI = conditions: read-out: apparent Kd; compound concentrations:100 nM and 1000 nM (sheet 'Samples'); n = 1
PRKG1 = conditions: read-out: apparent Kd; compound concentrations:100 nM and 1000 nM (sheet 'Samples'); n = 1
PRKX = conditions: read-out: apparent Kd; compound concentrations:100 nM and 1000 nM (sheet 'Samples'); n = 1
ROCK2 = conditions: read-out: apparent Kd; compound concentrations:100 nM and 1000 nM (sheet 'Samples'); n = 1
RPS6KA4 = conditions: read-out: apparent Kd; compound concentrations:100 nM and 1000 nM (sheet 'Samples'); n = 1
AGK = conditions: read-out: apparent Kd, n = 1
CDKL5 = conditions: read-out: apparent Kd; compound concentrations:100 nM and 1000 nM (sheet 'Samples'); n = 1
CLK1 = conditions: read-out: apparent Kd; compound concentrations:100 nM and 1000 nM (sheet 'Samples'); n = 1
CLK2 = conditions: read-out: apparent Kd; compound concentrations:100 nM and 1000 nM (sheet 'Samples'); n = 1
CLK4 = conditions: read-out: apparent Kd; compound concentrations:100 nM and 1000 nM (sheet 'Samples'); n = 1
MAP2K2 = conditions: read-out: apparent Kd, compound concentrations: 100 nM and 1000 nM (sheet 'Samples'), n = 1
ADRBK1 = conditions: read-out: apparent Kd, compound concentrations: 100 nM and 1000 nM (sheet 'Samples'), n = 1
NNT = conditions: read-out: apparent Kd, compound concentrations: 100 nM and 1000 nM (sheet 'Samples'), n = 1
FLT3 = conditions: read-out: apparent Kd; compound concentrations: 100 nM and 1000 nM (sheet 'Samples'), CATDS: 0.87351473919373701; n = 1
PDGFRB = conditions: read-out: apparent Kd; compound concentrations: 100 nM and 1000 nM (sheet 'Samples'), CATDS: 0.21575328371949701; n = 1
PLK1 = conditions: read-out: apparent Kd; compound concentrations: 100 nM and 1000 nM (sheet 'Samples'), CATDS: 0.29940463058405897; n = 1
RIOK2 = conditions: read-out: apparent Kd; compound concentrations: 100 nM and 1000 nM (sheet 'Samples'), CATDS: 0.18243724402643599; n = 1
STK26 = conditions: read-out: apparent Kd; compound concentrations: 100 nM and 1000 nM (sheet 'Samples'), CATDS: 0.193816418498372; n = 1
ATM = conditions: read-out: apparent Kd; compound concentrations:100 nM and 1000 nM (sheet 'Samples'); n = 1
CDK16 = conditions: read-out: apparent Kd; compound concentrations:100 nM and 1000 nM (sheet 'Samples'); n = 1
CDK17 = conditions: read-out: apparent Kd; compound concentrations:100 nM and 1000 nM (sheet 'Samples'); n = 1
CDK2 = conditions: read-out: apparent Kd; compound concentrations:100 nM and 1000 nM (sheet 'Samples'); n = 1
STK3 = conditions: read-out: apparent Kd; compound concentrations:100 nM and 1000 nM (sheet 'Samples'); n = 1
STK4 = conditions: read-out: apparent Kd; compound concentrations:100 nM and 1000 nM (sheet 'Samples'); n = 1
[1] = compound concentrations:100 nM and 1000 nM (sheet 'Samples')

CCn1c(-c2nonc2N)nc2c(C#CC(C)(C)O)ncc(OCCCCN)c21.CCn1c(-c2nonc2N)nc2c(C#CC(C)(C)O)ncc(OCCCCN)c21.O=C(O)C(F)(F)F.O=C(O)C(F)(F)F [GSK507274A] gave a potency estimated from few doses (AKT2; [1]) of 1.44 µM, a potency estimated from few doses (CDC42BPA) of 2.2 µM and a potency estimated from few doses (CDC42BPG) of 1.8 µM. For the same molecule, the potency estimated from few doses (CIT) was 0.554 µM, the potency estimated from few doses (GSK3A) was 0.328 µM and the potency estimated from few doses (GSK3B) was 0.488 µM. For the same molecule, the potency estimated from few doses (LATS1) was 0.0839 µM, the potency estimated from few doses (MAPKAPK2) was 1.37 µM and the potency estimated from few doses (MARK2) was 0.44 µM. It also gave a potency estimated from few doses (MARK3) of 0.178 µM, a potency estimated from few doses (MARK4) of 0.629 µM and a potency estimated from few doses (PAK4) of 0.0309 µM. For the same molecule, the potency estimated from few doses (PAK6) was 0.0993 µM, the potency estimated from few doses (PKN1) was 0.191 µM and the potency estimated from few doses (PKN3) was 0.013 µM. The potency estimated from few doses (PRKACA) was 0.787 µM, the potency estimated from few doses (PRKACB) was 0.965 µM and the potency estimated from few doses (PRKCD) was 1.45 µM. It also gave a potency estimated from few doses (PRKCI) of 1.89 µM, a potency estimated from few doses (PRKG1) of 1.07 µM and a potency estimated from few doses (PRKX) of 0.0541 µM. The potency estimated from few doses (ROCK2) was 0.446 µM and the potency estimated from few doses (RPS6KA4) was 0.749 µM.

COc1ccc2c(-c3ccnc(Nc4cccc(OC(F)(F)F)c4)n3)cnn2n1 [GW810372X] was tested, and the potency estimated from few doses (AGK; [1]) was 2.27 µM, the potency estimated from few doses (CDKL5) was 1.85 µM and the potency estimated from few doses (CLK1) was 0.0824 µM. For the same molecule, the potency estimated from few doses (CLK2) was 0.0202 µM and the potency estimated from few doses (CLK4) was 0.12 µM.

With Cc1ccc(S(=O)(=O)Nc2ccc(Nc3nccc(Nc4cccc5[nH]ncc45)n3)cc2)cc1 [GSK581271A] the potency estimated from few doses (AGK; compound concentrations: 100 nM and 1000 nM (sheet 'Samples'), CATDS: 0.56358245780801897) was 1.53 µM and the potency estimated from few doses (MAP2K2; CATDS: 0.44930961839154798) was 2.42 µM.

Cc1cc(N2Cc3ccccc3C2)nc(Nc2ccc(S(=O)(=O)N3CCOCC3)cc2)n1.Cl [GSK1669917A] gave a potency estimated from few doses (ADRBK1; CATDS: 0.38079622737555602) of 1.29 µM, a potency estimated from few doses (MAP2K2; CATDS: 0.29465532437802699) of 2.17 µM and a potency estimated from few doses (NNT; CATDS: 0.33555608244827101) of 1.64 µM.

Cc1cccc(Nc2ncc(-c3ccccc3)o2)c1 [GW632046X] showed a potency estimated from few doses (ADRBK1; CATDS: 0.18601551584516901) of 1.42 µM, a potency estimated from few doses (FLT3) of 0.0261 µM and a potency estimated from few doses (NNT; CATDS: 0.20642475044215899) of 1 µM. The potency estimated from few doses (PDGFRB) was 0.873 µM.

In the case of C[C@@H](Oc1cc(-n2cnc3ccc(NC(=O)NC(C)(C)C)cc32)sc1C(N)=O)c1ccccc1Cl [GSK346294A], the potency estimated from few doses (AKT2; compound concentrations: 100 nM and 1000 nM (sheet 'Samples'), CATDS: 0.175578596413346) is reported as 2.32 µM, the potency estimated from few doses (MAP2K2; CATDS: 0.187838411723944) is reported as 1.98 µM and the potency estimated from few doses (PLK1) is reported as 0.851 µM. It also gave a potency estimated from few doses (RIOK2) of 2.12 µM and a potency estimated from few doses (STK26) of 1.85 µM.

With COc1cc(F)c(F)cc1C(=O)c1cnc(NC2CCN(S(C)(=O)=O)CC2)nc1N [RO4595655-000] the potency estimated from few doses (ATM) was 0.157 µM, the potency estimated from few doses (CDK16) was 1.51 µM and the potency estimated from few doses (CDK17) was 1.84 µM. The potency estimated from few doses (CDK2) was 1.21 µM, the potency estimated from few doses (CLK4) was 1.43 µM and the potency estimated from few doses (PAK4) was 1.34 µM. For the same molecule, the potency estimated from few doses (STK3) was 2.3 µM and the potency estimated from few doses (STK4) was 1.69 µM.
